An excerpt weighted towards active compounds, which were near 1.8% of everything screened.
Fam108B inh: Fam108B inhibition, counter-screen for RBBP9 inhibitors | inhibition, % at 9.51 µM | 300,000 tested, 0.33% active | recombinant Fam108B, FP-Rh probe fluorescence polarization;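 active = inhibition above the screen mean inhibition plus 3 SD, computed separately per campaign, cut at about 18% in these data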;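 also: inhibitors lower polarization as less probe binds the enzyme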
PAD4 FP inh: blocks human protein arginine deiminase 4 | Q9UM07 | recombinant PAD4, RCA probe fluorescence polarization | inhibition, % at 6.36 µM | 330,000 tested, 0.41% active;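 active = percent inhibition above a cutoff equal to the mean of all tested compounds plus 3 SD, cut at about 15% in these data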;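 also: 0% = PAD4 with RCA probe and DMSO and 100% = probe without PAD4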
PME-1 inh: blocks human protein phosphatase methylesterase 1; recombinant PME-1, FP-Rh probe fluorescence polarization; inhibition, % at 5.9 µM; 320,000 tested, 0.53% active; AID 2130;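 active = inhibition above the campaign mean of all compounds plus 3 SD, cut at about 26% in these data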;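 also: competitive labeling of PME-1 active site by serine hydrolase directed probe; 0% = PME-1 with DMSO and 100% = wells lacking PME-1 enzyme; inhibitors block probe labeling so polarization falls and inhibition rises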
GSTO1 counter: blocks human GSTO1 in RBBP9 counter-screen. 300,000 tested, 1.1% active. recombinant GSTO1, activity-based probe fluorescence polarization. P78417. inhibition, % at 5.96 µM. AID 1974;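 active = inhibition above the campaign mean inhibition plus 3 SD, cut at about 35% in these data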;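 also: 0% = GSTO1-1 with DMSO and 100% = wells lacking GSTO1-1 enzyme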
Target sequence (P78417 whole entry, looked up): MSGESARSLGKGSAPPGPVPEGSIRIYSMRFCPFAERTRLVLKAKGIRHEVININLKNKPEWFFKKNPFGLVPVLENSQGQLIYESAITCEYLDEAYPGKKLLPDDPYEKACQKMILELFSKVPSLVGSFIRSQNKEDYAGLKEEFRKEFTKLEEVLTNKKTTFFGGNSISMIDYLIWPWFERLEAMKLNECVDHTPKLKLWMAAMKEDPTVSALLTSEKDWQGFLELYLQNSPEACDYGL
LYPLA2 counter: counter-screen for PME1 inhibitors: inhibitors of human LYPLA2 | O95372 | recombinant LYPLA2, FP-Rh probe fluorescence polarization | inhibition, % at 5.9 µM | 320,000 tested, 0.38% active | AID 2177;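 active = inhibition above the screen-wide mean plus 3 SD, limit set per campaign, cut at about 26% in these data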;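 also: 0% = LYPLA2 with DMSO and 100% = wells lacking LYPLA2 enzyme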
LYPLA1 counter: LYPLA1 (human) inhibition in PME1 counter-screen | inhibition, % at 5.9 µM | 320,000 tested, 0.16% active | recombinant LYPLA1, FP-Rh probe fluorescence polarization | O75608;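 active = inhibition above the mean of all tested compounds plus 3 SD, set per campaign, cut at about 14% in these data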;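 also: inhibitors block serine hydrolase probe labeling of LYPLA1 so polarization falls; 0% = enzyme with DMSO and 100% = wells lacking LYPLA1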
Target sequence (O75608 whole entry, looked up): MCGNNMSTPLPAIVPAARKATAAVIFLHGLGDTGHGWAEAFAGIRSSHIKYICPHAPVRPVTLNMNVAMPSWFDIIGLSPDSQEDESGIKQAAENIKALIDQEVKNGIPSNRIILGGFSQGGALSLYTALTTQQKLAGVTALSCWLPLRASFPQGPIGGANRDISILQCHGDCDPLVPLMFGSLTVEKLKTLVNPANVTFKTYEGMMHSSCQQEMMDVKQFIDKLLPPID
Starred values were filed as active, the others as inactive.

Screening O=C(NC1CCCc2ccccc21)C1CCN(S(=O)(=O)c2ccccc2F)CC1 (centres undefined) returned Fam108B inh -6, PAD4 FP inh -3, PME-1 inh 58*, GSTO1 counter 5, LYPLA2 counter 3 and LYPLA1 counter -4.
For CCOc1ccccc1C(=O)Nc1ccc2c(c1)C(=O)NC2=O the results were Fam108B inh -7, PAD4 FP inh -1, PME-1 inh -4, GSTO1 counter 6, LYPLA2 counter -4 and LYPLA1 counter 1.
`O=C(CCl)NC1CCCc2ccccc21` (centres undefined) gave Fam108B inh 4, PAD4 FP inh 7, PME-1 inh -9, GSTO1 counter 72*, LYPLA2 counter 0 and LYPLA1 counter -2.
Oc1ccc(Br)cc1-c1nc2cnccn2c1NC1CCCCC1 was read as Fam108B inh 11, PAD4 FP inh 0, PME-1 inh 7, GSTO1 counter 11, LYPLA2 counter -9 and LYPLA1 counter -5.
Screening O=C(CSc1nnc2ccccn12)c1ccc(Cl)cc1 returned Fam108B inh 1, PAD4 FP inh -1, PME-1 inh -2, GSTO1 counter 36*, LYPLA2 counter 1 and LYPLA1 counter 2.
Screening CCOc1ccc(NC2=C(OC)C(=O)c3ccccc3C2=O)cc1 returned Fam108B inh 6, PAD4 FP inh -14, PME-1 inh 9, GSTO1 counter 40*, LYPLA2 counter 6 and LYPLA1 counter 1.
`O=C(CCl)N(c1ccccc1)C1CCCCC1` gave Fam108B inh -3, PAD4 FP inh 2, PME-1 inh -6, GSTO1 counter 67*, LYPLA2 counter 3 and LYPLA1 counter 3.
Nc1c(C(=O)Nc2ccc(Br)cc2)sc2nc(-c3ccco3)ccc12 was read as Fam108B inh 14, PAD4 FP inh -16, PME-1 inh 36*, GSTO1 counter 0, LYPLA2 counter -14 and LYPLA1 counter -22.
`CCCc1cc(NC(=O)COC(=O)c2ccc(O)cc2O)n(-c2ccccc2)n1` gave PAD4 FP inh 3.
COc1ccc(C(C(=O)NC(C)(C)C)N(C(=O)CCC(=O)Nc2cc(C)on2)c2cc(C)cc(C)c2)cc1 (centres undefined) was read as Fam108B inh -3, PAD4 FP inh -3, PME-1 inh 2, GSTO1 counter -1, LYPLA2 counter 3 and LYPLA1 counter 2.
Screening CC(=O)c1c(N=CN(C)C)nc(C)nc1-c1ccccc1 returned Fam108B inh -2, PAD4 FP inh 0, PME-1 inh 0, GSTO1 counter 8, LYPLA2 counter -1 and LYPLA1 counter 3.
For Cc1ccc(S(=O)(=O)NCc2ccccc2)cc1C(=O)NCC1CCCO1 (centres undefined) the results were Fam108B inh 1, PAD4 FP inh 1, PME-1 inh -1, GSTO1 counter -3, LYPLA2 counter -1 and LYPLA1 counter -3.
`Nc1ccc2c(c1)C(=O)c1ccccc1C2=O` gave Fam108B inh 3, PAD4 FP inh -6, PME-1 inh 5, GSTO1 counter 23, LYPLA2 counter 3 and LYPLA1 counter 1.
CN1CCN(Cc2nc3c([nH]2)c(=O)[nH]c(=O)n3C)CC1 was read as Fam108B inh 0, PAD4 FP inh 0, PME-1 inh -7, GSTO1 counter 36*, LYPLA2 counter -1 and LYPLA1 counter 4.
For COC(=O)[C@H](Cc1ccccc1)NC(=O)C1(OC(C)=O)CC(OC(C)=O)C(OC(C)=O)C(OC(C)=O)C1 (some centres undefined) the results were Fam108B inh -3, PAD4 FP inh -5, PME-1 inh 9, GSTO1 counter -1, LYPLA2 counter -1 and LYPLA1 counter -3.
For N#Cc1c(NC(=O)c2ccco2)sc2c1CCC2 the results were Fam108B inh 6, PAD4 FP inh -1, PME-1 inh 2, GSTO1 counter 36*, LYPLA2 counter 1 and LYPLA1 counter -2.
For O=C(Nc1ccc(N2CCN(c3ccc(O)cc3)CC2)cc1)Oc1ccccc1 the results were Fam108B inh 9, PAD4 FP inh 0, PME-1 inh 0, GSTO1 counter 34, LYPLA2 counter 1 and LYPLA1 counter -7.
Screening Cc1nnc(NC(=O)CSc2ccc([N+](=O)[O-])cn2)s1 returned Fam108B inh 0, PAD4 FP inh -2, PME-1 inh 9, GSTO1 counter 37*, LYPLA2 counter -1 and LYPLA1 counter -2.
For O=C(NCCc1nc2ccc(Cl)cc2[nH]1)C1CCC(=O)N(Cc2cccc(F)c2)C1 (centres undefined) the results were Fam108B inh 0, PAD4 FP inh 0, PME-1 inh 5, GSTO1 counter 1, LYPLA2 counter -3 and LYPLA1 counter 1.
Screening Cc1cccc(CN2CCN(CCCc3ccccc3)CC2)c1 returned Fam108B inh 3, PAD4 FP inh -2, PME-1 inh 2, GSTO1 counter 7, LYPLA2 counter 13 and LYPLA1 counter 7.
Cc1cc2nc3c(=O)n(CCc4ccccc4)c(=O)[nH]c3nc2cc1N was read as Fam108B inh 9, PAD4 FP inh 1, PME-1 inh 54*, GSTO1 counter 37*, LYPLA2 counter 2 and LYPLA1 counter -3.
For Cc1onc(NC(=O)NC(=O)c2c(Cl)cccc2Cl)c1Br the results were Fam108B inh -3, PAD4 FP inh -5, PME-1 inh 26*, GSTO1 counter 0, LYPLA2 counter 2 and LYPLA1 counter 0.
Screening Cc1ccccc1OCC(=O)NC(=S)Nc1cccc2cc(O)ccc12 returned Fam108B inh -1, PAD4 FP inh -4, PME-1 inh 28*, GSTO1 counter 5, LYPLA2 counter -8 and LYPLA1 counter -8.
`COc1cc(OC)cc(-c2nnc(SCC(=O)N(C(C)C)C(C)C)o2)c1` gave Fam108B inh 1, PAD4 FP inh 0, PME-1 inh 0, GSTO1 counter -1, LYPLA2 counter -5 and LYPLA1 counter 4.
COC(=O)CCC(=O)N1CCCC(N2CCN(c3ccc(OC)cc3)CC2)C1 (centres undefined) was read as Fam108B inh 2, PAD4 FP inh -3, PME-1 inh -4, GSTO1 counter 3, LYPLA2 counter 1 and LYPLA1 counter 1.
`CC(C)[C@H](NC(=O)c1ccccc1)C(=O)OCC(=O)c1ccc(S(=O)(=O)N2CCCCC2)cc1` gave Fam108B inh -1, PAD4 FP inh -1, PME-1 inh 1, GSTO1 counter 37*, LYPLA2 counter 1 and LYPLA1 counter 1.
`CC(C)NC(=O)C(c1ccc(F)cc1)N(C(=O)CCC(=O)Nc1ccccn1)C1CCCCC1` (centres undefined) gave Fam108B inh 3, PAD4 FP inh -1, PME-1 inh -4, GSTO1 counter 0, LYPLA2 counter 7 and LYPLA1 counter 0.

From PubChem BioAssay
